Only some compounds are listed: those with a hit (about 11% of all), similar ones and a draw of the others.
ALDH1A1 block = inhibitors of human aldehyde dehydrogenase 1A1. Potency, µM (top dose mostly 75.3 µM), most hits filed as inhibitors. 7.3% of 220,000 active. Purified ALDH1A1, NADH fluorescence, propionaldehyde substrate. P00352
IMPase Li cell = cell-permeable IMPase inhibitors with lithium potentiation; CHO-M1 cells, IP1 TR-FRET (IP-One), carbachol + lithium; Potency, µM (top dose mostly 59.4 µM), hits mostly inhibitors; 0.35% of 210,000 active; AID 1457; active = well fitted inhibition curve with a large enough effect; inconclusive = small, poorly fitted or top-dose-only effect; inactive = no such curve, though single readings can be large or run the other way;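 also: IP1 builds up when IMPase is blocked and the TR-FRET signal falls; nearly all actives have a fitted effect of over 50% in size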
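Concentration–response in CHO-M1 cells, lithium-potentiated; 30 min at 37C. IP1 detected by competitive TR-FRET after 10 min lysis at RT. Hill-fitted AC50.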
HPGD inh = HPGD (human) dehydrogenase inhibition. P15428. purified HPGD, NADH fluorescence kinetic, PGE2 substrate. Potency, µM, actives largely listed as inhibitors. 4.3% of 150,000 active
Target sequence (P15428 whole entry, looked up): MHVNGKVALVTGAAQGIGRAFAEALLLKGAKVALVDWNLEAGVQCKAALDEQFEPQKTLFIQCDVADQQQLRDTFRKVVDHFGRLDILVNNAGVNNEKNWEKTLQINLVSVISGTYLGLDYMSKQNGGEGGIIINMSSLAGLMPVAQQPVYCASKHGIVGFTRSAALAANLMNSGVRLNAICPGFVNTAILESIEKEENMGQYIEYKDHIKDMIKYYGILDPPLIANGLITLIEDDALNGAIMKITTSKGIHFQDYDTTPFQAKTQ
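20 nM HPGD preincubated 15 min at room temperature with compound in 50 mM Tris-HCl pH 8, 0.01% Tween 20. Started with 1 mM NAD+ and 30 uM prostaglandin E2; NADH fluorescence (360/450 nm) read 5 times over 30-s intervals, last minus first.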
PNC inhibitor = inhibitors of perinucleolar compartment assembly; AID 2417; 3.1% of 140,000 active; PC3M PTB-GFP, PNC prevalence imaging, 16 h; hits give low values; activity change (PNC), negative = inhibition, % at 10 µM;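 active = readout at or below -70, meaning at least 70% loss of cells showing the perinucleolar compartment, a nuclear body marking cancer cells; inconclusive = readout between -30 and a set limit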
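Compounds are pinned in duplicate onto adhered PC3M cells stably expressing GFP-tagged PTB and incubated 16 h at 37 C. Cells are then fixed, nuclei stained with Hoechst, and PNC-positive cells counted.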
IMPase cell inh = IMPase inhibition in cells | P97697 | CHO-M1 cells, IP1 accumulation, HTRF TR-FRET ratio | inhibition (IP1 accumulation), % at 46.1 µM | 120,000 tested, under 10 active | AID 901; active = well fitted curve in the direction sought with a large enough effect in the signal ratio, not every such curve was filed as active; inconclusive = small, poorly fitted or top-dose-only effect, or a change in a side signal; inactive = no such curve, though single readings can be large or run the other way; the % refers to the signal ratio;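 also: cells stimulated with carbachol in lithium chloride buffer; higher means more IMPase inhibition seen as more IP1 and lower FRET ratio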
Target sequence (P97697 whole entry, looked up): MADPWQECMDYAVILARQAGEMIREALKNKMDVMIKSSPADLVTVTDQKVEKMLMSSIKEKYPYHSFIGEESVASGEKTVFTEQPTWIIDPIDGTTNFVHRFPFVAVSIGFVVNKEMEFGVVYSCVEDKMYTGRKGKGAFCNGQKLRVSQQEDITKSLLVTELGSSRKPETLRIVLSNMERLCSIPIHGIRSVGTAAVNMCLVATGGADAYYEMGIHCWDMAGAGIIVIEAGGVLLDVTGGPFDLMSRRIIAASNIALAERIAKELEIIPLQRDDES
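Elevated IP1 in lysates lowers TR-FRET signal (665/620 ratio and 620 channel reported). Cells were CHO-M1, given carbachol (50 uM as added) plus 50mM LiCl, pH 7.4, 30 min, 37C; compounds titrated up to 46 uM; AC50 by Hill equation.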
A number is an active result; – = inactive; ? = inconclusive; · = not tested or not shown; ! = not active in a repeat; [ ] = remark or other dose. Unless noted, calls follow the shape of the dose curve; as a rule, active = well fitted inhibition curve with a large enough effect (not every such curve was filed as active); inconclusive = small, poorly fitted or top-dose-only effect, or another doubt; inactive = no such curve, though single readings can be large or run the other way.

SMILES	ALDH1A1 block	IMPase Li cell	HPGD inh	PNC inhibitor	IMPase cell inh
O=c1c([N+](=O)[O-])c(N2CCCCC2)c2ccccc2n1-c1ccccc1	–	–	–	–	–
COc1cccc(C2NC(=O)NC(O)(C(F)(F)F)C2C(=O)c2cccnc2)c1OC (configuration not stated)	11µM	–	–	?	–
CCN(CC)C(=O)CSc1nc2ncc(Br)cc2[nH]1	?	·	·	?	–
CCOC(=O)N1CCN(C(=O)c2ccc3c(=O)n(Cc4ccc(Cl)cc4)c(=S)[nH]c3c2)CC1	10µM	–	–	–	–
O=C(Nc1cccc(Oc2ccc3c(c2)C(=O)NC3=O)c1)c1cccs1	–	–	14.1µM	–	–
N=c1sc2ccccc2n1CCS (tested in a mixture with another compound)	?	–	–	·	·
O=C(CSc1ccccc1)Nc1nnc(COc2ccc(Cl)cc2)s1	3.16µM	–	3.55µM	–	·
C/C(=C\C(=O)C(F)(F)F)Nc1cc(C)cc(C)c1	–	–	–	-85	–
O=C(Nc1ccccc1C(=O)O)c1ccc(NC(=O)c2ccc(Br)o2)cc1	?	–	17.8µM	–	–
COc1cc(OC)cc(-c2nc3n(n2)C(c2ccccc2)C(C(N)=O)=C(C)N3)c1 (configuration not stated)	·	·	·	·	–
O=C(CNS(=O)(=O)c1ccc(Br)s1)NCC1COc2ccccc2O1 (configuration not stated)	–	–	–	–	–
Cc1cccc(N(CC(=O)NC2CCCCC2)C(=O)Cn2nnc(-c3ccc(C)o3)n2)c1	–	–	·	·	·
COc1ccc(NC(=S)N2CCC(N(C)CCN3CCOCC3)CC2)cc1Cl	–	–	–	–	·
CCOC(=O)NC(NC(=S)Nc1ccc(OC)cc1)C(Cl)(Cl)Cl (configuration not stated)	–	–	–	–	·
Cc1c(-c2cccs2)[n+](=O)c2c(n1[O-])CCCC2	–	–	–	-100	–
CC(C)N(C(=O)c1ccccc1-c1ccccc1)C(C)C	–	–	–	–	–
COc1ccc(OCc2cccc(C(=O)NN)c2)cc1	0.32µM	–	–	?	·
CN(c1ccc(Cl)cc1)c1cc(=O)n(C)c2ccccc12	–	–	7.9µM	?	–
C/C(=C\C(=O)C(F)(F)F)Nc1ccc(C)cc1	–	–	–	?	·
Cc1cccc(C)c1N(Cc1ccccc1F)S(C)(=O)=O	–	–	·	·	·
Cn1c(=O)c2[nH]c(=O)cnc2n(C)c1=S	20µM	–	·	·	·
N#CC1=C(N)C2=CCCC[C@H]2[C@H](c2ccccc2)C1(C#N)C#N	?	–	–	?	·
CC(C)C[C@@H](CC(=O)N[C@@H](CCC(=O)O)CC(=O)O)NC(=O)[C@@H]1CNCC[C@H]1NC(=O)C[C@@H](NC(=O)C[C@H](Cc1ccccc1)NC(=O)[C@@H]1CCCC[C@H]1N)C(C)C	–	–	–	·	·
COc1ccc2c(c1)CCC1=C2NC(=S)NC1c1ccc(N(C)C)cc1 (configuration not stated)	2.8µM	–	·	·	·
CCOC(=O)C1=C(CC)OC(N)=C(C#N)C1c1ccc(OC)c(OC)c1OC (configuration not stated)	–	–	·	·	·
SMILES	ALDH1A1 block	IMPase Li cell	HPGD inh	PNC inhibitor	IMPase cell inh
CN(c1ccc(OCC(=O)N2CCN(c3ccc(F)cc3)CC2)cc1)S(=O)(=O)c1cccs1	–	–	·	·	·
CCC(C)(C)n1nnnc1C(c1cccnc1)N1CCN(c2cccc(C(F)(F)F)c2)CC1 (configuration not stated)	–	–	–	–	–
Cc1c(N=Cc2c(O)n(Cc3ccco3)c(=O)c3ccccc23)c(=O)n(-c2ccccc2)n1C	–	–	–	-100!	–
CCCn1c(C)cc(C(=O)COC(=O)CN=C2NS(=O)(=O)c3ccccc32)c1C	–	–	–	–	·
O=C(CCOc1ccccc1)Nc1ccc(S(=O)(=O)N2CCCC2)cc1	22µM	–	–	–	–
N#CCCN(/N=C/c1cccnc1)C1=NS(=O)(=O)c2ccccc21	2µM	–	·	·	·
COc1ccc(C(=O)NCc2nnc(SCC(=O)N3CCc4ccccc43)n2C2CCCCC2)cc1	–	–	–	–	–
Cn1ccnc1C[C@@](C)(O)c1ccccc1	–[13.5 µM]	–	–	·	·
COc1ccc(CCNC(=O)CN2CCC(C)CC2)cc1OC	11µM	–	–	–	–
COc1ccccc1NC(=O)CN1C(=O)C2(OCCCO2)c2ccccc21	22µM	–	–	–	–
CCOc1cccc(NC(=O)C2CC(=O)N(CC)C(=Nc3ccc(F)cc3)S2)c1 (configuration not stated)	·	·	·	·	–
COc1nc(C)nc2c1sc(=S)n2C	–	22µM	–	–	–
O=C(CSc1nccn1Cc1ccccc1)NCc1ccccc1	–	–	–	?	–
CCCc1nc2sc3c(=O)[nH]cnc3c2c2c1CCCC2	–	·	·	·	·
O=C1C=CC(=O)N1c1ccc(Sc2ccc([N+](=O)[O-])cc2)cc1	0.79µM	·	·	·	·
COC(=O)c1cc(NC(=S)NCc2ccc(Cl)cc2)cc(C(=O)OC)c1	11µM	–	–	?	–
O=C(COC(=O)c1ccc(S(=O)(=O)N2CCCCC2)cc1)NCc1ccco1	–	–	·	·	·
O=C(OCc1ccc2c(c1)OCO2)c1cccc(S(=O)(=O)N2CCCCC2)c1	7.1µM	–	?	–	–
O=C(CSc1ccccc1)N1CCN(C(=O)c2ccco2)CC1	?	–	·	·	·
CCCn1c(NC(=O)c2ccc(Br)cc2)nc2ccccc21	?	28µM	?	–	?
O=C(/C=C/c1ccco1)Nc1cc(Cl)ccc1C(=O)O	?	–	32µM	–	·
Cc1nn(-c2ccccc2)c(C)c1/C=N/n1c(-c2ccc(Cl)cc2)n[nH]c1=S	?	–	?	–	–
CC1(C)N=C(N)N=C(N)N1c1cccc(OCc2cccc([N+](=O)[O-])c2)c1	–[13.5 µM]	–	–	·	·
COc1ccc(CNc2ncncc2-c2ccc(N(C)C)cc2)c(OC)c1	?	–	·	·	·
O=C(CSc1ccc2ccccc2n1)NCc1ccc2c(c1)OCO2	18µM	–	·	·	·
COCCNC(=O)c1csc2c1CCCC2	–	–	15.8µM	?	–
CC(C)N(C(=O)c1sc2cc([N+](=O)[O-])ccc2c1Cl)C(C)C	?	–	28µM	–	–
CN1C(=O)N(C)C2=NNC=NC2(O)C1=O (configuration not stated)	?	–	?	·	·
CNC(=S)N1CCN(C(c2ccccc2)c2ccccc2)CC1	2µM	–	·	·	·

Assay outcomes: PubChem BioAssay, National Center for Advancing Translational Sciences (NCATS)
